Measurements as given in PubChem BioAssay (NCI).
Several values for one entry are separate records, joined by “and”; a condition that tells them apart may be missing. Equal values may be shown once. This is part of a sample that, as a whole, favours compounds with a hit. Of some 79,000 tested, about 15% had one in any assay. Unmarked numbers belong to inactive results. Activity calls are given as the source filed them. Cut-off read from the data, not from the text of the source: active = growth inhibition above about 70%; inactive = the rest.

Tests used:
[1] = NCI Yeast Anticancer Drug Screen. Data for the rad50 strain (AID 155);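 note: 0% = growth of vehicle-only cultures of the same strain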; details: S. cerevisiae rad50 strain growth inhibition; at 50.0 µM; active compounds read high
Outline: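 Inhibition values express reduced yeast growth in compound-treated cultures relative to vehicle-treated controls.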

[2] = NCI Yeast Anticancer Drug Screen. Data for the mec2-1 strain (AID 157); details: S. cerevisiae mec2-1 strain, at 50.0 µM, active compounds read high
Outline: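 Cells of the genetically defined mec2-1 yeast strain are incubated with test compound. Inhibition of growth is calculated against vehicle-treated controls.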

[3] = NCI Yeast Anticancer Drug Screen. Data for the sgs1 mgt1 strain (AID 161);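 note: 0% = growth of cultures given vehicle only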; details: S. cerevisiae sgs1 mgt1 strain, at 50.0 µM, active compounds read high
Outline: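 Read-out: growth inhibition vs vehicle controls. Cells: mutant yeast strain deficient in DNA damage repair.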

[4] = NCI Yeast Anticancer Drug Screen. Data for the cln2 rad14 strain (AID 165);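 note: 0% = growth equal to vehicle treated cultures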; details: S. cerevisiae cln2 rad14 strain, at 50.0 µM, active compounds read high
Outline: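 The screen exposed genetically defined yeast (cln2 rad14) to test compounds and scored growth inhibition relative to vehicle-treated controls.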

[5] = NCI Yeast Anticancer Drug Screen. Data for the bub3 strain (AID 167); details: S. cerevisiae bub3 mutant strain, at 50.0 µM, active compounds read high
Outline: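 Steps: expose the mutant yeast strain to compound; grow alongside vehicle-treated cultures; measure growth; express inhibition against the vehicle cultures.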

[6] = NCI Yeast Anticancer Drug Screen. Data for the mlh1 rad18 strain (AID 175); details: S. cerevisiae mlh1 rad18 strain growth inhibition; at 50.0 µM; active compounds read high
Outline: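 Compound-treated yeast growth, normalised to vehicle controls. Strain bears defined DNA repair mutations.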

C=CC(N)=O (tested in a mixture with another compound)
growth inhibition [1]: 1.15% | growth inhibition [2]: -7.1% | growth inhibition [3]: 8.2% | growth inhibition [4]: 0.4% | growth inhibition [5]: 15.8% | growth inhibition [6]: 2.2%

CCO[C@@H]1c2cc3c(cc2[C@@H](c2cc(OC)c(O)c(OC)c2)[C@H]2C(=O)OC[C@@H]21)OCO3
growth inhibition [1]: 88.1% (active) | growth inhibition [2]: 92.2% (active) | growth inhibition [3]: 89% (active) | growth inhibition [4]: 85.2% (active) | growth inhibition [5]: 88.5% (active) | growth inhibition [6]: 87.5% (active)

C[N+](C)(C)CC(CC(=O)[O-])C1CC1 (stereo not drawn)
growth inhibition [1]: 3.7% | growth inhibition [2]: -7.8% | growth inhibition [3]: -18.6% | growth inhibition [4]: 2.1% | growth inhibition [5]: -19.1% | growth inhibition [6]: -19.1%

CSCC(NP1(=O)SC(NN=C(C)C)=NC1(C)C)C(=O)O (stereo not drawn)
growth inhibition [1]: 4.85% | growth inhibition [2]: -3.7% | growth inhibition [3]: -26.5% | growth inhibition [4]: 20.3% | growth inhibition [5]: 17.6% | growth inhibition [6]: -3.45%

O=C([O-])CC(=O)[O-].O=C([O-])CC(=O)[O-].[K+].[Pd+2]
growth inhibition [1]: 14.2% | growth inhibition [2]: 19.1% | growth inhibition [3]: 28.2% | growth inhibition [4]: 26.6% | growth inhibition [5]: 11.5% | growth inhibition [6]: 16.2%

c1cc[n+]2c3c(sc2c1)CCC3
growth inhibition [1]: 9.75% | growth inhibition [2]: -8.2% | growth inhibition [3]: -5.25% | growth inhibition [4]: -4.15% | growth inhibition [5]: -6.7% | growth inhibition [6]: -26.8%

CC[N+](C)(CC)CCC(C(=O)NC)(c1ccccc1)c1ccccc1
growth inhibition [1]: -2.45% | growth inhibition [2]: -1.35% | growth inhibition [3]: -22.8% | growth inhibition [4]: -34.6% | growth inhibition [5]: 0.05% | growth inhibition [6]: -19.1%

NC(N)=N/N=C/C(=N\N=C(N)N)C(O)C(O)C(O)C(O)CO (stereo not drawn)
growth inhibition [1]: -10.3% and 44.2% | growth inhibition [2]: -20.9% and -3.55% | growth inhibition [3]: -16.1% and 31.9% | growth inhibition [4]: -22.6% and 15.1% | growth inhibition [5]: -3.8% and 7.3% | growth inhibition [6]: -22.4% and 15.9%

CCOP(=O)(Oc1ccc([N+](=O)[O-])cc1)c1cccc(Br)c1 (stereo not drawn)
growth inhibition [1]: 41.5% | growth inhibition [2]: 19.5% | growth inhibition [3]: 54% | growth inhibition [4]: 41.3% | growth inhibition [5]: 38.5% | growth inhibition [6]: 25%

CN1C(=O)NC(C)(c2cccc(N(CCCl)CCCl)c2)C1=O (stereo not drawn)
growth inhibition [1]: 5.5% | growth inhibition [2]: 24.2% | growth inhibition [3]: 10.8% | growth inhibition [4]: 8.2% | growth inhibition [5]: -13.9% | growth inhibition [6]: 27.6%

C=CCCOC(=O)CO[N+](=O)[O-]
growth inhibition [1]: 6.8% | growth inhibition [2]: -0.7% | growth inhibition [3]: 5.35% | growth inhibition [4]: 8.8% | growth inhibition [5]: -4.25% | growth inhibition [6]: 4.1%

Cc1nc2cccc(F)c2c(=O)n1-c1nnc(C2CC2)s1
growth inhibition [1]: -28.6% | growth inhibition [2]: -23.5% | growth inhibition [3]: -20.2% | growth inhibition [4]: 13.5% | growth inhibition [5]: -41.2% | growth inhibition [6]: -9.05%

CC1([N+](=O)[O-])COP(=O)(NCc2ccccc2)OC1 (stereo not drawn)
growth inhibition [1]: 11.9% | growth inhibition [2]: -20.9% | growth inhibition [3]: -9.3% | growth inhibition [4]: -4.8% | growth inhibition [5]: 6.2% | growth inhibition [6]: 2.35%

NCCN.NCCN.O=C([O-])C(=O)[O-].[Cl-].[Co+3]
growth inhibition [1]: -22.4% | growth inhibition [2]: -16.7% | growth inhibition [3]: -31.8% | growth inhibition [4]: -0.45% | growth inhibition [5]: -24.6% | growth inhibition [6]: -29.8%

O=C(O)/C=C\c1c[nH]c2ccccc12 (tested in a mixture with another compound)
growth inhibition [1]: -3.3% | growth inhibition [2]: -7.35% | growth inhibition [3]: -13.4% | growth inhibition [4]: 0.95% | growth inhibition [5]: -10.8% | growth inhibition [6]: -12.2%

CCC(c1ccc(OC)cc1)C(N)c1ccc(OC)cc1 (stereo not drawn)
growth inhibition [1]: -14.3% | growth inhibition [2]: 1.05% | growth inhibition [3]: -11.9% | growth inhibition [4]: -10.5% | growth inhibition [5]: -4.35% | growth inhibition [6]: -0.3%

NC(=O)NNC(=O)C(Cl)(Cl)Cl
growth inhibition [1]: -0.45% | growth inhibition [2]: -8.55% | growth inhibition [3]: 5.6% | growth inhibition [4]: -63.3% | growth inhibition [5]: -4.65% | growth inhibition [6]: -14.2%

CCOP(=S)(N/N=C/c1ccc(C)s1)OCC
growth inhibition [1]: -19.3% | growth inhibition [2]: -27.2% | growth inhibition [3]: 5.45% | growth inhibition [4]: -12.3% | growth inhibition [5]: 7.65% | growth inhibition [6]: -30.8%

CC(C)CCCCCc1ccc(OCCOc2ccc(C(=O)Nc3ccc(S(=O)(=O)F)cc3[N+](=O)[O-])cc2)cc1
growth inhibition [1]: 42.1% | growth inhibition [2]: -8.75% | growth inhibition [3]: 26.2% | growth inhibition [4]: -11.7% | growth inhibition [5]: 0.5% | growth inhibition [6]: 9.85%

Nc1n[nH][nH]c1=O
growth inhibition [1]: -29.5% | growth inhibition [2]: -26.1% | growth inhibition [3]: -13.9% | growth inhibition [4]: -20.4% | growth inhibition [5]: -0.7% | growth inhibition [6]: -12.1%

COc1ccc(CC(N)C(=O)O)cc1N(CCCl)CCCl (stereo not drawn)
growth inhibition [1]: -0.2% and -0.5% | growth inhibition [2]: -0.55% and -7.45% | growth inhibition [3]: -11.2% and -6.65% | growth inhibition [4]: -6.55% and -9.85% | growth inhibition [5]: 2.25% and 7.75% | growth inhibition [6]: -9.25% and -7.2%

c1ccc(N2CCNCC2)cc1 (tested in a mixture with another compound)
growth inhibition [1]: -18.1% and 5.8% | growth inhibition [2]: 6.7% and -16.3% | growth inhibition [3]: -26.1% and -5.8% | growth inhibition [4]: -4% and -48.5% | growth inhibition [5]: 10.2% and 10.3% | growth inhibition [6]: -27.7% and -4.65%

Nc1ccccc1Nc1ccccc1C(=O)[O-].Nc1ccccc1Nc1ccccc1C(=O)[O-].[Zn+2]
growth inhibition [1]: -19.2% | growth inhibition [2]: -7% | growth inhibition [3]: -15.2% | growth inhibition [4]: 10.2% | growth inhibition [5]: -29.4% | growth inhibition [6]: -7.55%

NC(Cc1ccccc1)c1ccccc1 (stereo not drawn)
growth inhibition [1]: 3.15% and -1.6% | growth inhibition [2]: -7.3% and -0.95% | growth inhibition [3]: 0.3% and -16.8% | growth inhibition [4]: -36% and -23.1% | growth inhibition [5]: 5.35% and 1.75% | growth inhibition [6]: 14.8% and -0.1%

CC(C)(C)C1=CC(=C(P(=O)(O)O)P(=O)(O)O)C=C(C(C)(C)C)C1=O
growth inhibition [1]: -32.6% | growth inhibition [2]: -12.7% | growth inhibition [3]: -49.5% | growth inhibition [4]: -21.9% | growth inhibition [5]: -47.8% | growth inhibition [6]: -34.5%

O=C1C2C(C(=O)N1c1ccc(Cl)c(Cl)c1)C1(Cl)C(Cl)=C(Cl)C2(Cl)C1(Cl)Cl (stereo not drawn)
growth inhibition [1]: 91.8% (active) | growth inhibition [2]: 95.2% (active) | growth inhibition [3]: 96.1% (active) | growth inhibition [4]: 86.5% (active) | growth inhibition [5]: 94.1% (active) | growth inhibition [6]: 95.7% (active)

CCCCN(CCCC)CCc1ccccc1
growth inhibition [1]: 19.6% | growth inhibition [2]: 1.8% | growth inhibition [3]: 8.45% | growth inhibition [4]: 17.8% | growth inhibition [5]: 30.4% | growth inhibition [6]: 17%

CC(C)=C(OP1(=S)OCCN1C)C(C)(C)C(=O)N(C)C (stereo not drawn)
growth inhibition [1]: -2.6% | growth inhibition [2]: -3.65% | growth inhibition [3]: -1.9% | growth inhibition [4]: 12.8% | growth inhibition [5]: 11.9% | growth inhibition [6]: 4.45%

CC(=O)CC(C)=O.[In]
growth inhibition [1]: 23.8% | growth inhibition [2]: 42.6% | growth inhibition [3]: 34.5% | growth inhibition [4]: 29.4% | growth inhibition [5]: 27.6% | growth inhibition [6]: 2.65%

c1ccc2c(c1)ccc1[s+]cccc12
growth inhibition [1]: 69.4% | growth inhibition [2]: 23.2% | growth inhibition [3]: 35.7% | growth inhibition [4]: 25.4% | growth inhibition [5]: 16.1% | growth inhibition [6]: 76% (active)

Cc1cc(N(CCCl)CCCl)ccc1CN1CCCN(Cc2ccc(N(CCCl)CCCl)cc2C)C1c1ccccc1O
growth inhibition [1]: 0.25% | growth inhibition [2]: 14.5% | growth inhibition [3]: 11.1% | growth inhibition [4]: -4.5% | growth inhibition [5]: 0.05% | growth inhibition [6]: 31.9%

O=c1cc(O)c2ccccc2o1
growth inhibition [1]: 26.1% | growth inhibition [2]: -1.55% | growth inhibition [3]: -4.1% | growth inhibition [4]: 15.6% | growth inhibition [5]: -10.2% | growth inhibition [6]: 14.3%

CCc1ccc(OP(=O)(Oc2cc(C)cc(C)c2)Oc2cc(C)cc(C)c2)cc1
growth inhibition [1]: -27.9% | growth inhibition [2]: -12.9% | growth inhibition [3]: -16.1% | growth inhibition [4]: 3.45% | growth inhibition [5]: 1.55% | growth inhibition [6]: -15.9%

c1ccc(N2CCN(Cc3c[nH]c4ccccc34)CC2)cc1
growth inhibition [1]: 7.9% | growth inhibition [2]: 1.9% | growth inhibition [3]: 7.55% | growth inhibition [4]: -26.6% | growth inhibition [5]: 0.85% | growth inhibition [6]: -9.6%

[Mg]=[Se]
growth inhibition [1]: 16.6% | growth inhibition [2]: 3.15% | growth inhibition [3]: 14.4% | growth inhibition [4]: -6.5% | growth inhibition [5]: 6% | growth inhibition [6]: 38.8%

COc1cc(CC[N+](C)(C)C)cc(OC)c1OC
growth inhibition [1]: 4.95% | growth inhibition [2]: 6.1% | growth inhibition [3]: 7.85% | growth inhibition [4]: 25.2% | growth inhibition [5]: 9.5% | growth inhibition [6]: 34.7%

NNC(=S)NN
growth inhibition [1]: 4.95% | growth inhibition [2]: 4.3% | growth inhibition [3]: 1.7% | growth inhibition [4]: -15.4% | growth inhibition [5]: -2.6% | growth inhibition [6]: 35.6%

O=C(O)C1C(C(=O)O)C2(Cl)C(Cl)=C(Cl)C1(Cl)C2(Cl)Cl.[Cd] (stereo not drawn)
growth inhibition [1]: 61.4% | growth inhibition [2]: 13.9% | growth inhibition [3]: -0.2% | growth inhibition [4]: -14.7% | growth inhibition [5]: -6.75% | growth inhibition [6]: 19.4%
